According to PubChem BioAssay (NCATS):
Records with an inconclusive call do not appear. A number with no mark means an inactive call. Calls follow the shape of the full dose curve; tested in HEK293 reporter line.

assay: qHTS for Inhibitors of the Functional Ribonucleoprotein Complex (vRNP) of Lassa (LASV) Arenavirus: LASV Primary Screen - GLuc reporter signal (AID 1347082); details: LASV minigenome vRNP, Gaussia luciferase reporter; series mostly up to 57.5 µM; activity change, negative = inhibition: at the top concentration; also: nearly all actives have a fitted effect of over 60% in size
% is scaled to controls: 0 for no effect and ±100 for the full control effect.

Row | SMILES | activity change, negative = inhibition
1 | O=C(O)CCC/C=C\C/C=C\C=C\[C@@H](O)C/C=C\CCCCCO | 7.21% [at 0.757 µM]
2 | COc1c2c(cc(O)c1C(C)=O)OC(C)(C)C=C2 | 1.57%
3 | C[C@]12C=CC(=O)C=C1CC[C@@H]1[C@@H]2[C@@H](O)C[C@@]2(C)[C@@H]1CC[C@]2(O)C(=O)CO | 6.86%
4 | O=c1ccn([C@H]2C[C@H](O)[C@@H](CO)O2)c(=O)[nH]1 | 3.43%
5 | C/C=C1\CN2[C@H]3C[C@@]45c6ccccc6N(C)[C@H]4[C@@H]2CC1C3[C@H]5O (stereo not given in full) | -4.08%
6 | CC[C@H](C)C(=O)N[C@H]1CCCN1C(=O)/C=C/c1ccccc1 | -7.56%
7 | CC(C)C1C(=O)O[C@@H]2CCN3CC=C(COC(=O)[C@](C)(O)[C@]1(C)O)[C@H]23 (stereo not given in full) | 10.5%
8 | COc1ccc([C@H]2c3cc(OC)c(OC)cc3C[C@@H](C)[C@@H]2C)cc1OC | -1.37%
9 | CC(=O)O[C@H]1C[C@@H]2CC[C@H]3[C@H]4C[C@H]([N+]5(C)CCCCC5)[C@@H](OC(C)=O)[C@@]4(C)CC[C@@H]3[C@@]2(C)C[C@H]1N1CCCCC1 | 12.2%
10 | OC[C@H]1O[C@@H](Oc2ccc(O)cc2)[C@H](O)[C@@H](O)[C@H]1O | 0.044%
11 | C=Cc1cc(OC)c2c(c1)c(=O)oc1c2cc(OC)c2c(O)ccc(C3OC(C)C(O)C(C)(O)C3O)c21 (stereo not given) | -2.75%
12 | CCc1ccc(O)c(OC)c1 | -16% [at 115 µM]
13 | COc1cc2c(=O)c(-c3ccc(O)cc3)coc2cc1OC1OC(CO)C(O)C(O)C1O (stereo not given) | 1.03%
14 | CCC/C=C/C/C=C/C=C/C=N/NN=O | -4.54%
15 | CC(C)=CCC[C@](C)(O)C1CC[C@]2(C)C1[C@H](O)CC1[C@@]3(C)CC[C@H](O[C@@H]4O[C@H](CO)[C@@H](O)[C@H](O)[C@H]4O[C@@H]4O[C@H](CO)[C@@H](O)[C@H](O)[C@H]4O)C(C)(C)C3CC[C@]12C (stereo not given in full) | 6.28%
